Shown are actives, neighbours in structure and some others; about 12% of the full set was active somewhere.
SARS PLpro yeast: SARS-CoV PLP inhibition in yeast | S. cerevisiae expressing SARS-CoV PLpro, growth rescue | Potency, µM (series often up to 32.9 µM), for inactives: at the top dose activity, positive = growth rescue, hits mostly activators | 330,000 tested, 0.19% active; calls by dose curve; note: 0% is about no effect; nearly all actives have a fitted effect of over 55% in size
AMA1 RON2 block: AMA1-RON2 (P. falciparum) interaction inhibition; Potency, µM (doses to about 58.2 µM), without a hit: top-dose activity change, negative = inhibition, actives largely listed as inhibitors; 360,000 tested, 0.2% active; AlphaScreen AMA1-biotinylated RON2 peptide binding;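 note: 0% = vehicle wells and -100% = peptide control; nearly all actives have a fitted effect of over 45% in size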
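AMA1 (3D7) with his tag at 25 nM final met compounds first, then biotinylated RON2 peptide at 25 nM; detection used donor plus acceptor beads, 10 µg/mL apiece, read by AlphaScreen after 30 min at room temperature.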
Pf growth 96h: P. falciparum growth inhibition at 96 hours. Potency, µM (top dose mostly 28.7 µM), inactives show at the top dose activity change, negative = inhibition, most hits filed as inhibitors. P. falciparum luciferase reporter growth, 96 h. AID 504834. 320,000 tested, 6.9% active; note: % is set by controls: 0 for no effect and ±100 for the full control effect
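Delayed-death screen, second-generation endpoint: infected erythrocytes, 2% hematocrit, 0.05% parasitemia final; 96 hours at 37 C, 5% CO2; luciferase detection reagent; luminescence decrease equals reduced growth.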
HCV inh: HCV inhibition | Huh7.5.1 HCVcc-Cre infection, luciferase reporter, 44 h | AID 651820 | Potency, µM (titrated, usually from 41.8 µM), without a hit: top-dose activity change, negative = inhibition, most hits filed as inhibitors | 340,000 tested, 3.4% active; note: % is set by controls: 0 for no effect and ±100 for the full control effect
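Cells seeded at 1,000/well and cultured 4 h, then compounds added followed by HCVcc-Cre virus (~0.5 moi). After 44 h further culture, luciferase substrate was added, plates held 15 min at room temperature, and luminescence read for 15 sec.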
NS1 function inh: inhibitors of influenza NS1 protein function; 270,000 tested, 0.4% active; Potency, µM (titrated, usually from 46.1 µM), for inactives: at the top dose activity, positive = more growth; calls by dose curve; note: actives are rising curves; nearly all actives have a fitted effect of over 50% in size
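Read-out: OD600 growth recovery of NS1-expressing budding yeast. Cells grown overnight at 30C in -URA glucose medium, washed, resuspended and diluted 1:100 in 2% galactose assay medium, pH 6.0. Same strain lacking NS1 served as positive control.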
Pf growth 48h: P. falciparum growth inhibition at 48 hours (one generation); 310,000 tested, 5.9% active; P. falciparum luciferase growth in erythrocytes, 48 h; Potency, µM (titrated, usually from 28.7 µM), inactives show at the highest dose activity change, negative = inhibition, usual class: inhibitors; note: % is set by controls: 0 for no effect and ±100 for the full control effect
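Luciferase-expressing parasites in RBCs, 2% Hct / 0.1% parasitemia final; RPMI 1640 + 0.5% Albumax; 37 C, 5% CO2, one generation; luminescence read-out, lower signal = inhibition.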
* hit, by the source's call; ? = inconclusive; · = no result given; [ ] = dose if it differs, or a comment. Unless noted, calls come from the whole dose curve; as a rule, active = well fitted curve in the direction sought with a large enough effect; inconclusive = small, poorly fitted or top-dose-only effect, or another doubt; inactive = no such curve, though single readings can be large; an effect the other way counts as inactive or inconclusive. Potency is the fitted concentration of half-maximal effect.

SMILES	SARS PLpro yeast	AMA1 RON2 block	Pf growth 96h	HCV inh	NS1 function inh	Pf growth 48h
O=C(NNC(=O)c1ccccc1OCc1ccccc1)c1ccccc1F	-0.1%	35.2%	67.7%	-25.9%	-3.8%	40.8%
COc1cccc(N2CCN(CC(=O)Nc3ccccc3C(=O)NCc3ccccc3)CC2)c1	-1.5%	-12.9%	?	?	·	9.28µM*
O=S(=O)(Nc1c(F)cccc1F)c1ccc(Cl)nc1	2.4%	-12.7%	37.3%	12.1%[8.37 µM]	·	0.6%
Cc1cc(C)cc(NC(=S)NCCc2ccc(S(N)(=O)=O)cc2)c1	-8.5%	-3.3%	1.65µM*	-2.3%	3.9%	-8.0%
O=C(O)CC1S/C(=N/N=C/c2ccc([N+](=O)[O-])cc2)N(c2ccc(O)cc2)C1=O (centres undefined)	-0.4%	-3.6%	19.6%	-11.7%	6.1%	5.2%
Cc1ccc(C(C)C)c(OCCNC(=O)c2cncc(Br)c2)c1	-11.2%	13.9%	?	-11.7%	-103.9%	?
COc1ccc(-n2c(C)cc(C(=O)COC(=O)Cn3cnc4ccccc43)c2C)cc1	-10.8%	-25.0%	48.0%	-1.2%	-59.0%	13.1µM*
C=CCN(c1ccc(F)cc1)S(=O)(=O)c1cc(C(=O)OCC(=O)N(C)C2CCS(=O)(=O)C2)ccc1Cl (centres undefined)	-0.5%	19.0%	-0.7%	3.5%	-4.2%	?
COc1cnc(-c2ccccn2)nc1N(C)C	-8.7%	-94.4%	2.33µM*	?	·	4.15µM*
COc1cc(C(=O)NCC(=O)NCC2COc3ccccc3O2)cc(OC)c1OC (centres undefined)	-3.1%	4.4%	-25.9%	-1.1%	·	13.9%
COC(=O)Cn1c2ccc(OC)cc2c2nc(C)sc21	-0.9%	1.3%	32.7%	6.1%	-3.7%	11.4%
CN(c1ccc(OCC(=O)NCCc2ccccc2)cc1)S(=O)(=O)c1ccc(Cl)cc1	3.4%	-9.0%	?	?	·	8.28µM*
COC(=O)CC(NC(=O)CN1CCN(c2ccc(F)cc2)CC1)c1cccc(F)c1 (centres undefined)	9.5%	-0.7%	5.2%	-1.7%	-8.7%	-19.7%
COC(=O)c1c(NC(=O)CN2CCN(C(=O)c3ccco3)CC2)c2c(C)cccc2n1C	-8.1%	1.6%	·	8.3%	-2.7%	?
CC(C)(C)OC(=O)N[C@@H](Cc1ccccc1)C(=O)N1CCC(C(=O)N[C@@H](Cc2c[nH]c3ccccc23)C(=O)O)CC1	1.1%	-4.2%	?	10.9%	-2.4%	-18.0%
CN1/C(=C\C(=O)C[n+]2ccc3ccccc3c2)C(C)(C)c2ccccc21	0.4%	-12.6%	1.04µM*	?	·	?
CSCC[C@H](NC(=O)OC(C)(C)C)c1nnc(SCc2cccc(F)c2)o1	-13.5%	31.4%	30.8%	?	-3.3%	?
O=C(Nc1ccc(F)cc1)c1ccc(NC(=O)C2CCCO2)cc1 (centres undefined)	1.8%	-4.5%	1.85µM*	-21.8%	4.9%	33.4%
CCOc1ccc(Cl)cc1-c1cc(C(=O)Nc2ccc(F)cc2)[nH]n1	·	-1.9%	·	·	·	·
Cc1ccc(C(=O)N(CCCN(C)C)c2nc3ccc(Cl)cc3s2)cc1C	-4.8%	?	?	?	·	11.7µM*
COc1ccccc1NC(=O)CN1CCN(C(=O)C2CCCO2)CC1 (centres undefined)	8.0%	5.1%	25.8%	·	0.3%	-5.7%
Cc1c(NC(=O)C(C)C)cccc1-c1nc2ncccc2o1	?	8.2%	9.28µM*	8.4%	-12.7%	5.5%
O=S(=O)(c1ccccc1)N1N=C(c2ccc(O)cc2)CC1c1ccco1 (centres undefined)	·	0.0%	?	10µM*	3.2%	-19.4%
Fc1ccc(-c2cc(C(F)(F)F)nc(NCC3CCCO3)n2)cc1 (centres undefined)	-39.8%	31.1%	?	10µM*	-54.7%	?
CCn1c(CNc2ccc(Cl)cc2)nnc1SCC#N	-0.1%	-5.7%	2.94µM*	0.6%	-0.5%	9.1%
SMILES	SARS PLpro yeast	AMA1 RON2 block	Pf growth 96h	HCV inh	NS1 function inh	Pf growth 48h
O=S(=O)(C/C(=C/CO)S(=O)(=O)c1ccccc1)c1ccccc1	4.8%	-14.2%	?	10µM*	13.6%	?
O=C(CN(C(=O)c1csnn1)c1ccc(Cl)cc1)NCCc1ccccc1	25.1%	-4.8%	?	-2.5%	-3.6%	13.1µM*
CCOC(=O)C1CCN(C(=O)c2ccc3c(=O)n4nc(Nc5cc(C)ccc5C)sc4nc3c2)CC1	4.1%	-0.8%	2.94µM*	6.8%	12.8%	?
CS(=O)(=O)N1CCN(c2ccnc3cc(Cl)ccc23)CC1	0.6%	3.3%	?	3.8%	·	2.9%[5.75 µM]
CCOc1ncccc1C(=O)NC(C)CCc1ccccc1 (centres undefined)	-9.5%	3.3%	2.1%	-7.5%	-82.0%	-7.2%[0.00184 µM]
O=C1C=C(Nc2cccnc2)c2ccccc2C1=O	·	-14.0%	·	12.6µM*	·	·
CC(=O)NCCc1nc2cc(NC(=O)COc3ccc(C)cc3)ccc2n1C	3.6%	-1.6%	0.6%	9.0%	-1.8%	-25.3%
Cc1ccccc1OCCC(=O)OCC(=O)Nc1c(F)cccc1F	0.2%	-6.0%	20.7%	16.9%	·	58.3%
Cc1noc(C)c1COc1ccccc1C(=O)NCc1ccco1	2.1%	-0.4%	?	0.2%	·	?
CC(=O)c1ccc(OCC(=O)Nc2ccc3c(c2)OCO3)cc1	·	-4.4%	·	·	·	·
Cc1ccc2c(c1)sc(-c1ccc(N(C)C)cc1)[n+]2C	-13.3%	-7.9%	?	3.55µM*	-71.8%	0.0%
Cc1nc(N2CCN(c3ccccc3)CC2)nc2c1C(=O)CC(C)C2 (centres undefined)	-7.0%	-7.4%	-5.7%	11.2µM*	-12.1%	13.6%
Cc1cc(S(=O)(=O)NCc2ccccc2)ccc1OCC(=O)NCc1ccncc1	-0.7%	-14.8%	?	-0.5%	2.0%	?
O=c1cc(CS(=O)(=O)c2ccccc2)nc(-c2ccncc2)[nH]1	0.8%	-4.5%	?	11.2%	·	11.7µM*
COc1ccc(NS(=O)(=O)c2cc(NC(=O)c3ccc(C)s3)ccc2N2CCOCC2)cc1	-1.1%	-5.4%	13.1µM*	-25.7%	?	?
CCn1c2ccccc2c2cc(CN3CCN(S(C)(=O)=O)CC3)ccc21	-3.9%	-13.8%	47.1%	?	-4.5%	?

Bioassay records: PubChem BioAssay, National Center for Advancing Translational Sciences (NCATS)
